Data reported in PubChem BioAssay (NCI).
Where “and” joins values, the source holds several entries; their conditions need not be identical. Identical values can stand only once. This is part of a sample that, as a whole, favours compounds with a hit. Of some 83,000 tested, about 20% had one in any assay.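 How to read the values: 0–100, growth inhibition (40 = 60% inhibited); 0, no net growth; -100 to 0, cell death (-40 = 40% of starting cells died; -100 = all dead).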 Calls of active or inactive are those of the source.

System: NCI-H23 lung
Test: NCI-60 one-dose screen, 48 h (100 = growth as untreated, 0 = no growth, -100 = all killed)
Conditions: 10 µM unless noted
Protocol: Growth inhibition of the NCI-H23 human Non-Small Cell Lung tumor cell line is measured as a screen for anti-cancer activity. Cells are grown in 96 well plates and exposed to the test compound for 48 hours. Compounds are tested at a single concentration, which is 10^-5 M for most compounds. The reported endpoint is percent growth (GI% or GIPRCNT), where numbers from 0 - 100% represent growth inhibition, and numbers from -100% - 0 represent cell death. For example, a value of 40 represents 60% growth inhibition. A value of 0 means no net growth occurred over the course of the experiment. A value of -40 indicates 40% of cells at the beginning of the experiment died by the end of the experiment. A value of -100 means all cells are dead at the end of the experiment.
NCI-60 Human Tumor Cell Lines Screen was performed using the standard one-dose NCI protocol, which is described in more detail at https://dtp.cancer.gov/discovery_development/nci-60/default.htm.
Compounds with GIPRCNT values below 10 were considered active. Activity score was based on GIPRCNT using the following formula: […]
Score is 0 for GIPRCNT values of 100 or above, 50 for GIPRCNT values of 0, and 100 for GIPRCNT values of -100.

| SMILES | growth |
| --- | --- |
| NS(=O)(=O)c1ccc(Nc2nc(N/N=C/c3ccc4c(c3)OCO4)nc(Nc3ccccc3)n2)cc1 | 25.1% (inactive) |
| Cn1cc(-c2nnc(N)nc2-c2c[nH]c3ccc(F)cc23)c2cc(Br)ccc21 | 26.4% (inactive) |
| CC(=O)c1c([Si](C)(C)C)c2cc(C#N)ccn2c1C(=O)c1ccc(Br)cc1 | 84.1% (inactive) |
| N#Cc1c(-c2cccs2)cc(-c2cnccn2)nc1SCC(=O)N/N=C/c1ccc(Cl)cc1 | 100% (inactive) |
| C#C[C@]1(O)CC[C@H]2[C@@H]3CC=C4c5sc(NCc6ccccc6)nc5CC[C@]4(C)[C@H]3CC[C@@]21C | 54.2% (inactive) |
| COc1cc(NC(=O)Nc2cccc(-c3cc(=O)c4c(OC)c(OC)c(OC)cc4o3)c2)cc(OC)c1OC | 34.6% (inactive) |
| C#CCN(C)CCCOc1ccc(NCc2ccc(C(=O)NO)cc2)cc1Cl | 21.3% (inactive) |
| CSc1ccc(C(=NNS(=O)(=O)c2ccc(C)cc2)c2ccc(Cl)cc2)cc1 | 94% (inactive) |
| O=S(=O)(NCCCNc1nccc(-c2[nH]c(-c3ccccc3)nc2-c2ccc(F)c(O)c2)n1)c1cccc(F)c1 | 90.4% (inactive) |
| NS(=O)(=O)c1ccc(Nc2nc(Nc3ccccc3)nc(N3N=C(c4ccc(Cl)cc4)CC3c3ccc(Cl)cc3)n2)cc1 (stereo not given) | 54.8% (inactive) |
| CNCCN(C)c1ccc(Nc2cc(NC3CC3)n3ncc(C#N)c3n2)cc1NC(C)=O | -5.36% (active) |
| COC(=O)c1ccc(NC2=C(Cl)C(=O)C(C)=C(C)C2=O)cc1 | 68.5% (inactive) |
| O=C1C(N2CCN(c3ccccc3)CC2)=C(Cl)C(=O)c2ncccc21 | 46.3% (inactive) |
| Clc1ccc2[nH]cc(-c3nn4cc(-c5cccnc5)nc4s3)c2c1 | 92.8% (inactive) |
| Fc1ccc2nc(-c3cnn4cccnc34)sc2c1 | 93.3% (inactive) |
| CCCCCC[n+]1ccc(SCC(=O)n2ccc3ccccc32)c2ccccc21 | 63.8% (inactive) |
| Cc1ccc(S(=O)(=O)c2nc(-c3ccc(F)cc3)oc2S(C)(=O)=O)cc1 | 71.2% (inactive) |
| Cc1ccccc1N1CCN(C2=C(Cl)C(=O)c3ncccc3C2=O)CC1 | 38.1% (inactive) |
| O=c1c2cc(-c3ccc(F)cc3F)ccc2n(O)c(=O)n1-c1cccc(C(F)(F)F)c1 | -2.77% (active) |
| CCOC(=O)C1=C(C)NC(C)=C(C(=O)OC(C)C)C1c1cccc(C#N)c1 (stereo not given) | 96.7% (inactive) |

| SMILES | growth |
| --- | --- |
| CCN(CC)CCOc1ccc(C(=C(c2ccccc2)C2CCCC2)c2ccc(OCCN(CC)CC)cc2)cc1 | 16.7% (inactive) |
| CCN(CC)CCOc1ccc(C(=C(C)Cc2ccc(OC)cc2)c2ccc(OCCN(CC)CC)cc2)cc1 | 82.6% (inactive) |
| NC(=O)c1c(NC(=O)c2ccc(C(F)(F)F)cc2)sc2c1CCC(=O)C2 | -6.8% (active) |
| Cc1[nH]c(C(=O)Nc2ccccc2OCc2cccc(C(=O)NC3CCCNC3)c2)c(Cl)c1Cl (stereo not given) | -76.7% (active) |
| O=C(CCCCCCN1CC(=O)N2[C@@H](c3ccccc3Br)c3[nH]c4ccccc4c3C[C@H]2C1=O)NO | 63.9% (inactive) |
| CC(Nc1c(C#N)cnc2ccc(-c3cncc(-c4n[nH]c(=O)o4)c3)cc12)c1ccccc1 (stereo not given) | 17.4% (inactive) |
| O=C(CN1CCN(c2cc(=O)[nH]c3ccc(F)cc23)CC1)N(c1ccccc1)c1ccccc1 | 99.1% (inactive) |
| NC(=S)n1c(=O)n(-c2cccc(C(F)(F)F)c2)c(=O)c2cc(-c3ccc(F)cc3F)ccc21 | -5.28% (active) |
| CC(C)[C@H]1c2[nH]c3ccccc3c2C[C@H]2C(=O)N(CCCCCCC(=O)NO)CC(=O)N12 | 87.6% (inactive) |
| CCN(CC)c1ccc(/C=N/NC(=O)c2ccc(NS(C)(=O)=O)cc2)c(O)c1 | 23.3% (inactive) |
| CC(=C(c1ccc(OCCN(C)C)cc1)c1ccc(OCCN(C)C)cc1)c1ccc(Cl)cc1 | 29.5% (inactive) |
| CCOC(=O)Nc1ccc2c(ccn2C(=O)c2cccc(F)c2)c1 | 41.4% (inactive) |
| COc1cc(-c2nc(-c3ccccc3)[nH]c2-c2ccnc(NCCCNS(=O)(=O)c3ccc(C)cc3)n2)ccc1F | 103% (inactive) |
| Cc1ccc(NC2=C(Cl)C(=O)c3nc(C)ccc3C2=O)c(C)c1 | -49.9% (active) |
| C/C=C/CC(C)C(O)[C@H](NC(=O)[C@@H]1CCCN1C(=O)[C@](C)(CC)NC(=O)CCCCCCCCC)C(=O)N[C@@](C)(CC)C(=O)N[C@@H](CCC(N)=O)C(=O)N[C@H](CCC(N)=O)C(=O)NC(C)(C)C(=O)NC(C)(C)C(=O)N[C@@H](CCC(N)=O)C(=O)N[C@H](CC(C)C)C(=O)N[C@H](CO)CC(C)C (stereo not given in full) | 68.4% (inactive) and -71.3% (active) |
| COc1ccccc1Cn1cc(C#N)c(N)c1C(=O)c1ccc(Br)cc1 | 91.8% (inactive) |
| COc1cc(C(=O)c2cc(C(C)=O)c3cccc(C)n23)cc(OC)c1OC | 59.7% (inactive) |
| Cc1ccc([C@H]2c3[nH]c4ccccc4c3C[C@H]3C(=O)N(CCCCCCC(=O)NO)CC(=O)N23)s1 | 77.6% (inactive) |
| O=C(/C=C/c1ccc(F)cc1)Nc1cccc2cccnc12 | 91.6% (inactive) |
| CCCC[n+]1ccc(SCC(=O)n2ccc3ccccc32)c2ccccc21 | 74.5% (inactive) |
